What is called Inhibition is the drop in the measured response relative to a control, in per cent.

Several values for one entry are separate records, joined by “and”; a condition that tells them apart may be missing. Identical values can stand only once. Measured potencies and affinities stand elsewhere.

Assay [1] concerns Klebsiella pneumoniae. As to conditions: Concentration 32 ug.mL-1, ASSAY_TEST Inhibition of Bacterial Growth, detection method Absorption (OD600), MEDIA CAMHB, plate type 384well, NBS, CORNING #3640, time 18 hr.
In assay [2] the test system is Candida albicans. To be noted: 32 ug/mL.
Assay [3] has as its system Cryptococcus neoformans. To be noted: Concentration 32 ug.mL-1, ASSAY_TEST Inhibition of Fungal Growth, detection method Resazurin, Absorption (OD600-OD570), plate type 384well, NBS, CORNING #3640. On the technique in general: Alamar Blue is a resazurin reagent that responds to reducing activity.

In the case of `O=C1ON(C(=O)OCc2ccccc2)CC1Cc1ccccc1` (configuration not stated), the Inhibition was 2.56% and 10.07% in assay [1] (32 ug/mL); 4.94% and 2.48% in assay [2]; 7.64% and 2.52% in assay [3] (32 ug/mL).

Turning to `CC1CN(S(=O)(=O)c2ccc([N+](=O)[O-])cc2)N(C(=O)OC(C)(C)C)C1=O` (configuration not stated), the Inhibition in assay [1] (32 ug/mL) is 7.28% and 7.49% and 8.98%; in assay [3] (32 ug/mL), -7.3% and -1.18% and -10.38%.

On to `Cc1ccc(S(=O)(=O)N2CC(C)C(=O)N2S(=O)(=O)c2ccc(C)cc2)cc1` (configuration not stated), for which the Inhibition was 2.85% and 1.74% in assay [1] (32 ug/mL); 7.75% and 4.44% in assay [2]; -9.56% and 1.92% in assay [3] (32 ug/mL).

As for `O=C(OCc1ccccc1)N1CC(Cc2ccccc2)C(O)O1` (configuration not stated), the Inhibition stood at 0% in assay [1], 12.9% in assay [2] and 9.21% in assay [3].

For the molecule `CC1CN(C(=O)OCc2ccccc2)OC1=O` (configuration not stated), the Inhibition in assay [1] (32 ug/mL) was 1.37% and 8.3% and 6.85%.

Take `CC1CN(C(=O)OCc2ccccc2)OC1O` (configuration not stated): the Inhibition in assay [1] was 4.15%; in assay [2] it was 2.95%; in assay [3] it was -0.06%.

For the molecule `CCCCCCCC1CN(S(=O)(=O)c2ccc(C)cc2)N(S(=O)(=O)c2ccc(C)cc2)C1O` (configuration not stated), the Inhibition in assay [1] was 2.03%; in assay [2], 8.32%; in assay [3] it was -3.29%.

In the case of `O=C(OCc1ccccc1)N1OC(O)C2CCCCC21` (configuration not stated), the Inhibition in assay [1] is 8.05%; in assay [2], 6.56%; in assay [3], -9.13%.

Take `Cc1ccc(S(=O)(=O)N2CC(Cc3ccccc3)C(=O)N2S(=O)(=O)c2ccc(C)cc2)cc1` (configuration not stated): the Inhibition in assay [1] (32 ug/mL) was -3.35% and -1.6%; in assay [3] (32 ug/mL) it was -1.01% and -2.47%.

Turning to `CC1C(O)N(C(=O)OC(C)(C)C)N(S(=O)(=O)c2ccc([N+](=O)[O-])cc2)C1C` (configuration not stated), the Inhibition in assay [1] was 8.57%; in assay [2], 3.18%; in assay [3], -8.51%.

As for `CC(C)(C)OC(=O)N1C(=O)C(Cc2ccccc2)CN1S(=O)(=O)c1ccc([N+](=O)[O-])cc1` (configuration not stated), the Inhibition is 6.28% and 7.63% and -5.45% in assay [1] (32 ug/mL); -5.52% and -6.93% and -6.97% in assay [3] (32 ug/mL).

Turning to `CC(C)(C)OC(=O)N1C(O)C2CCCC2N1S(=O)(=O)c1ccc([N+](=O)[O-])cc1` (configuration not stated), the values for the Inhibition in assay [1], in assay [2] and in assay [3] were -0.3%, 1.02% and -8.39%, respectively.

On to `CC(C)(C)OC(=O)N1C(O)C(Cc2ccccc2)CN1S(=O)(=O)c1ccc([N+](=O)[O-])cc1` (configuration not stated), for which the Inhibition in assay [1] (32 ug/mL) was 9.89% and 6.63% and 13.09%; in assay [3] (32 ug/mL) it was -4.16% and -1.5% and -1.29%.

Regarding `CCCCCCCC1CN(S(=O)(=O)c2ccc(C)cc2)N(C(=O)OC(C)(C)C)C1=O` (configuration not stated), the Inhibition in assay [1] was 0.4%; in assay [2], 1.48%; in assay [3], -13.28%.

Consider `CC1CN(S(=O)(=O)c2ccc([N+](=O)[O-])cc2)N(C(=O)OC(C)(C)C)C1O` (configuration not stated), for which the Inhibition in assay [1] was -4.4%; in assay [2], 0.59%; in assay [3], -8.44%.

In the case of `CCCCCCCC1CN(S(=O)(=O)c2ccc(C)cc2)N(C(=O)OC(C)(C)C)C1O` (configuration not stated), the Inhibition in assay [1] is -2.15%; in assay [2] it was 2.88%; in assay [3], -7.05%.

These data come from ChEMBL document CHEMBL4513145, “CO-ADD screening of Biotechnology Research Centre (C.R.B.t) (Algeria) compounds”.
